Laboratory results reported in PubChem BioAssay (Tox21).
Several values for one entry are separate records, joined by “and”; a condition that tells them apart may be missing. Identical values can stand only once. Unmarked numbers belong to inactive results. Results filed as inconclusive are left out. A call without a number means that no potency is given here. Activity calls are given as the source filed them. Unless noted, calls come from the whole dose curve; as a rule, active = well fitted curve in the direction sought with a large enough effect in the repeat runs; inconclusive = weak or mixed curves; inactive = no such curve, though single readings can be large; an effect the other way counts as inactive or inconclusive.

Assays:
[1] = biological target: Acetylcholinesterase (Homo sapiens) (UniProt P22303); assay: Acetylcholinesterase (AChE) small molecule antagonists: enzyme-based qHTS assay (AID 1347397; calls by dose curve; note: nearly all actives have a fitted effect of over 55% in size; note: potency is the fitted concentration of half-maximal effect); details: Potency: AChE enzyme activity inhibition; outcome: AChE enzyme activity inhibition
Method in brief: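 Enzyme inhibition was scored from DTNB-detected thiocholine formed by recombinant human AChE acting on acetylthiocholine. The 30 min compound preincubation and 10 min substrate reaction were both run at room temperature, with DMSO as vehicle control.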

[2] = biological target: Acetylcholinesterase (Homo sapiens) (UniProt P22303); assay: Acetylcholinesterase (AChE) small molecule antagonists: fluorescence cell-based qHTS assay (AID 1347398; calls by dose curve; note: nearly all actives have a fitted effect of over 50% in size; note: potency is the fitted concentration of half-maximal effect); details: Potency: AChE activity; outcome: AChE activity
Method in brief: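 Endogenous acetylcholinesterase of SH-SY5Y neuroblastoma cells is measured in situ. After overnight attachment and 30 min compound exposure, cells receive acetylthiocholine and Thiolite Green; fluorescence is read after 40 min at room temperature.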

[3] = biological target: Acetylcholinesterase (Homo sapiens) (UniProt P22303); assay: Acetylcholinesterase (AChE) small molecule antagonists: enzyme-based qHTS assay with human liver microsomes (AID 1347399; calls by dose curve; note: nearly all actives have a fitted effect of over 60% in size; note: potency is the fitted concentration of half-maximal effect); details: Potency: qHTS inhibition; outcome: qHTS inhibition
Method in brief: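 Recombinant human AChE (50 mU/mL in the enzyme mix) and human liver microsomes (0.25 mg/mL final) were preincubated with compound and NADPH (0.25 mg/mL final) for 30 min at 37 C. Acetylthiocholine/DTNB was then added; thiocholine was read colorimetrically after 10 min at room temperature.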

[4] = biological target: Cytochrome P450 2D6 (Homo sapiens) (UniProt P10635); assay: Cytochrome P450 Family 2 Subfamily D Member 6 (CYP2D6) small molecule antagonists: luciferase reporter qHTS assay (AID 1671196); note: nearly all actives have a fitted effect of over 50% in size; note: potency is the fitted concentration of half-maximal effect; for activity change, negative = inhibition: series mostly up to about 120 µM
Method in brief: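 Read-out is luminescence from luciferin formed by CYP2D6 turnover of a proluciferin substrate, recorded as relative luminescence units. Reactions ran 1 h at room temperature after NADPH regeneration solution was added.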

[5] = biological target: Cytochrome P450 2C19 (Homo sapiens) (UniProt P33261); assay: Cytochrome P450 Family 2 Subfamily C Member 19 (CYP2C19) small molecule antagonists: luciferase reporter qHTS assay (AID 1671197); note: nearly all actives have a fitted effect of over 65% in size; note: potency is the fitted concentration of half-maximal effect; for activity change, negative = inhibition: series mostly up to about 120 µM
Method in brief: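 Enzyme-substrate mix with proluciferin substrate (P450-Glo CYP2C19 system) preincubated with compounds 10 min at room temperature; NADPH regeneration solution added, 37C for 1 h; detection reagent stops reaction, luminescence read after 20 min. Ketoconazole positive control.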

[6] = biological target: Cytochrome P450 2C9 (Homo sapiens) (UniProt P11712); assay: Cytochrome P450 Family 2 Subfamily C Member 9 (CYP2C9) small molecule antagonists: luciferase reporter qHTS assay (AID 1671198); note: nearly all actives have a fitted effect of over 50% in size; note: potency is the fitted concentration of half-maximal effect; for activity change, negative = inhibition: series mostly up to about 120 µM
Method in brief: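 P450-Glo proluciferin substrate with CYP2C9 enzyme; 10 min RT preincubation, then NADPH regeneration 1 h at 37C; luciferin detection reagent 20 min RT, luminescence in relative luminescence units.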

[7] = biological target: Cytochrome P450 1A2 (Homo sapiens) (UniProt P05177); assay: Cytochrome P450 Family 1 Subfamily A Member 2 (CYP1A2) small molecule antagonists: luciferase reporter qHTS assay (AID 1671199); note: nearly all actives have a fitted effect of over 50% in size; note: potency is the fitted concentration of half-maximal effect; for activity change, negative = inhibition: series mostly up to about 120 µM
Method in brief: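 P450-Glo CYP1A2, 1536-well qHTS: enzyme/proluciferin substrate + cpd (DMSO), 10 min RT; NADPH regen, 1 h RT; detection reagent, 20 min; luminescence, RLU.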

[8] = biological target: Voltage-gated inwardly rectifying potassium channel KCNH2 (Homo sapiens) (UniProt Q12809); assay: Human Ether-a-go-go-Related Gene (hERG) channel small molecule antagonists: fluorescence cell-based qHTS assay (AID 1671200)
Method in brief: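 In this thallium-flux screen, overnight-cultured U2OS cells bearing the channel are dye-loaded in darkness for an hour, rested 10 min at room temperature, and then monitored kinetically at 480/540 nm for two minutes post-stimulus.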

[9] = biological target: Cytochrome P450 3A4 (Homo sapiens) (UniProt P08684); assay: Cytochrome P450 Family 3 Subfamily A Member 4 (CYP3A4) small molecule antagonists: luciferase reporter qHTS assay (AID 1671201); note: nearly all actives have a fitted effect of over 50% in size; note: potency is the fitted concentration of half-maximal effect; for activity change, negative = inhibition: series mostly up to about 120 µM
Method in brief: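 CYP3A4 activity was followed with a P450-Glo proluciferin substrate. Test compounds in DMSO were preincubated 10 min; NADPH regeneration then ran 1 h, and light output was read 20 min after detection reagent.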

Cytochrome P450 3A4 (Homo sapiens), sequence (P08684 whole entry, looked up): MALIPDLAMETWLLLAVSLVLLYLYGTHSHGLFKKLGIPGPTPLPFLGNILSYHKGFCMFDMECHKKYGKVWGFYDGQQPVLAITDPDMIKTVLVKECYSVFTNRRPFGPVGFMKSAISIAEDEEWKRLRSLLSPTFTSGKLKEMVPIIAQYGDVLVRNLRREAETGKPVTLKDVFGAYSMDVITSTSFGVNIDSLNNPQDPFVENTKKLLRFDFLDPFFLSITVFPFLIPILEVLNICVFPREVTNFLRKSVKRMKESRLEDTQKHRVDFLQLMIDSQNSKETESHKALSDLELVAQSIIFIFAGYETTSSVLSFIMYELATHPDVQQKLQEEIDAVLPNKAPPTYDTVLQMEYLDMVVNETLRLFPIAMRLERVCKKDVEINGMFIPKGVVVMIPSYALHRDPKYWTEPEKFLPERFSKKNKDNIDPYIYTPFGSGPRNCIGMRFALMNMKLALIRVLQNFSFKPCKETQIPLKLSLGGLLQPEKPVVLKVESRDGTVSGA
Voltage-gated inwardly rectifying potassium channel KCNH2 (Homo sapiens), sequence (Q12809 whole entry, looked up): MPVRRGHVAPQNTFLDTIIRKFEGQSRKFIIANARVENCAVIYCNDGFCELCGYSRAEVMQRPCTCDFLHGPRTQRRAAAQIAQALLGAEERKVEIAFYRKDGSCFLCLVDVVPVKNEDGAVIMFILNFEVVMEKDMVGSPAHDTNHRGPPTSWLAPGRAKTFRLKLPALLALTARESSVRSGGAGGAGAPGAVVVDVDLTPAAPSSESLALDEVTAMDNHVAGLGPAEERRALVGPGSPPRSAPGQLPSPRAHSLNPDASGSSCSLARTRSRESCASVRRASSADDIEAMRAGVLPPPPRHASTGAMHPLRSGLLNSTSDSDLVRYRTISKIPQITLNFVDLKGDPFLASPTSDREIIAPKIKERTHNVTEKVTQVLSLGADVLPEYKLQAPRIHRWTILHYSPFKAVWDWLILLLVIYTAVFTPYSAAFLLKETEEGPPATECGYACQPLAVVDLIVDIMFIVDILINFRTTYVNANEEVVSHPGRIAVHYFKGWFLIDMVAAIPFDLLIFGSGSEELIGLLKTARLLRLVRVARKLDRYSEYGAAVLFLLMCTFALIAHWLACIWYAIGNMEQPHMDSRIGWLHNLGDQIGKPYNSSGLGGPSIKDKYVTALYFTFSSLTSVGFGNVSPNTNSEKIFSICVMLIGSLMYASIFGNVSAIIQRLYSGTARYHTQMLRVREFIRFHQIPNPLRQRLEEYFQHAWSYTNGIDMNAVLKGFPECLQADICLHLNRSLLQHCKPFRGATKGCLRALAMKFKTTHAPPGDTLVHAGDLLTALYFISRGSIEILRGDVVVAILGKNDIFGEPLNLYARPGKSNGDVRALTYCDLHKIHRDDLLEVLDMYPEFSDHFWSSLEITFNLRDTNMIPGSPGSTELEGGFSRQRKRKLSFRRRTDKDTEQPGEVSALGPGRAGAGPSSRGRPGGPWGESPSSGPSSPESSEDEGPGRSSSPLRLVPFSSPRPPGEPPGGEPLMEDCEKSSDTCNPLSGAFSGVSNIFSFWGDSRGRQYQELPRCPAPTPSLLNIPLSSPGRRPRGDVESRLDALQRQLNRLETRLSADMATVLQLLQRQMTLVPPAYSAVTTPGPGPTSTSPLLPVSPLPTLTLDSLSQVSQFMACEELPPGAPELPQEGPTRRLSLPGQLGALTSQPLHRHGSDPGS
Cytochrome P450 2C19 (Homo sapiens), sequence (P33261 whole entry, looked up): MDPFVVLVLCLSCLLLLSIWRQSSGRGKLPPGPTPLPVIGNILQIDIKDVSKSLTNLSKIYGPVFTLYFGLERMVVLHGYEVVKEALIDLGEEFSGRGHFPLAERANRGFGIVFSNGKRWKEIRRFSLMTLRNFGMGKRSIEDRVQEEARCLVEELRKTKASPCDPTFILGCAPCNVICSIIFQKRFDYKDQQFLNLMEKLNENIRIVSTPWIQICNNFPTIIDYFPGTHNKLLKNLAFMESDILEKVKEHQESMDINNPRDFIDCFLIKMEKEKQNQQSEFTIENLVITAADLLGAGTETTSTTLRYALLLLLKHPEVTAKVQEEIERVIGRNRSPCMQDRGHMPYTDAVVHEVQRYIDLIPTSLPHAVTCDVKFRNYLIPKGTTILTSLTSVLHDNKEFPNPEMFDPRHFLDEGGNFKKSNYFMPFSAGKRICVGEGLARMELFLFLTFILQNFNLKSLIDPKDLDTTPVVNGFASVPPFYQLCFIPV
Cytochrome P450 1A2 (Homo sapiens), sequence (P05177 whole entry, looked up): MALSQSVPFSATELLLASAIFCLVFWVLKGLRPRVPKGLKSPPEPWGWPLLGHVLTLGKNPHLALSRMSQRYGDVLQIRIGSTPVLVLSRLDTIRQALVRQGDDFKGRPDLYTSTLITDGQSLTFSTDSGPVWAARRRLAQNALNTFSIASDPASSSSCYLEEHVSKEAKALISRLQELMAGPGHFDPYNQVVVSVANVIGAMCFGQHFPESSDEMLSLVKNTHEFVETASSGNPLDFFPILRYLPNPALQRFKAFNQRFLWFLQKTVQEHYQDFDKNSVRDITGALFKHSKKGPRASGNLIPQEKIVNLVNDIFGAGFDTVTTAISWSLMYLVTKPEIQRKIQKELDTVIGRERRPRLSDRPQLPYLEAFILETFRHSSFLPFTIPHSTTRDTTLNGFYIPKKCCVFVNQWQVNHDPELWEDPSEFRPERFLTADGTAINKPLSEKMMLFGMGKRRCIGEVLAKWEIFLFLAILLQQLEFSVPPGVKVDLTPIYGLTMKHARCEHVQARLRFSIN
Acetylcholinesterase (Homo sapiens), sequence (P22303 whole entry, looked up): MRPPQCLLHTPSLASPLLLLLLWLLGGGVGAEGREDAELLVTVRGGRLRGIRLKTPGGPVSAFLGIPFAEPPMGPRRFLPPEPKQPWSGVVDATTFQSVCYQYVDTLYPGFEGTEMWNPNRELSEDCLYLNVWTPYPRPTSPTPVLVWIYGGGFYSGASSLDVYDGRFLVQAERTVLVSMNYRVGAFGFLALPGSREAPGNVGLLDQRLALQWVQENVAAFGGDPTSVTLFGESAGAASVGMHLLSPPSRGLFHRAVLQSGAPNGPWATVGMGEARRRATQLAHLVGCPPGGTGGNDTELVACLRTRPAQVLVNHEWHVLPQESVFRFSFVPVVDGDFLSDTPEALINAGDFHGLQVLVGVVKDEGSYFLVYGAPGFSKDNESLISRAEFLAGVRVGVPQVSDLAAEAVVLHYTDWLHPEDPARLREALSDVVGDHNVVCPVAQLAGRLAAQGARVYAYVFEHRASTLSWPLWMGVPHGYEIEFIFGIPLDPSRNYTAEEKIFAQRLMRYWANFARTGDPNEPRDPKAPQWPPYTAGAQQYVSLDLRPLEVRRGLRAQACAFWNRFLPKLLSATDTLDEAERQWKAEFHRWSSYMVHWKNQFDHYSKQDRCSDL
Cytochrome P450 2C9 (Homo sapiens), sequence (P11712 whole entry, looked up): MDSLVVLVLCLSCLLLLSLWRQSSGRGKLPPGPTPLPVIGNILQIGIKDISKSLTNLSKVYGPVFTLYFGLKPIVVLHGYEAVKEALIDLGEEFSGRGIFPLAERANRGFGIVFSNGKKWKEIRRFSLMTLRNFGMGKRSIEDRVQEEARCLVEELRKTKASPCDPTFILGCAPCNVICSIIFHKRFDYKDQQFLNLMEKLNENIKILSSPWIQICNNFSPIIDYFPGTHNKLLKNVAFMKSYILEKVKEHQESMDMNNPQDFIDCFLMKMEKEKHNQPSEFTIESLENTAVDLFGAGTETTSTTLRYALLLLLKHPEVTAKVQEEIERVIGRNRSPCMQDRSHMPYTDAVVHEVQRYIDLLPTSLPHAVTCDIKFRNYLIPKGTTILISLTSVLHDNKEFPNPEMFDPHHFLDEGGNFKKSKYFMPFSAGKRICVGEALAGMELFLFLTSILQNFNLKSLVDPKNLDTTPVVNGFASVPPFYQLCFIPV
Cytochrome P450 2D6 (Homo sapiens), sequence (P10635 whole entry, looked up): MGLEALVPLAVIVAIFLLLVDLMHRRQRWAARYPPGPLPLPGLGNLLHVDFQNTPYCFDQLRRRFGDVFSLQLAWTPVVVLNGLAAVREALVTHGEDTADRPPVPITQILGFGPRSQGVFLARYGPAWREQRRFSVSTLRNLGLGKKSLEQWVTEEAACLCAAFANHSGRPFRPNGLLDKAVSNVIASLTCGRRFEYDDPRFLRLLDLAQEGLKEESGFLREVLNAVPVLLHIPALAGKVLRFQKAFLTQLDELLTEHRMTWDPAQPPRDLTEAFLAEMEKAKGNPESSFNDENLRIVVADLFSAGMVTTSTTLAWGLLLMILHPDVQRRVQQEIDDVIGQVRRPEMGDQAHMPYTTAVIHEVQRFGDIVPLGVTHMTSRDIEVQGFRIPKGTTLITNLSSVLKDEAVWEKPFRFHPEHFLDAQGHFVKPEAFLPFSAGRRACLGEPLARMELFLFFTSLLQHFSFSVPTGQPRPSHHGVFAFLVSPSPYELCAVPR

For `N=C(N)[Se]`, the Potency [1] was “inactive”, the Potency [2] was “inactive” and the Potency [3] was “inactive”. For the same compound, the Potency [4] was “inactive”, the Potency [5] was “inactive” and the Potency [6] was “inactive”. The Potency [7] was “inactive”, the Potency [8] was “inactive” and the Potency [9] was “inactive”.

With `O=P(O)(O)CN(CP(=O)(O)O)CP(=O)(O)O` the Potency [1] was “inactive”, the Potency [2] was “inactive” and the Potency [3] was “inactive”. The Potency [4] was “inactive”, the Potency [5] was “inactive” and the Potency [6] was “inactive”. The Potency [7] was “inactive” and the Potency [8] was “inactive”.

`CON(C)C(=O)Nc1ccc(Br)c(Cl)c1` was tested, and the Potency [1] was “inactive”, the Potency [2] was “inactive” and the Potency [3] was “inactive”. For the same compound, the Potency [4] was “inactive”, the Potency [5] was 28.3 µM (active) and the Potency [6] was 63.3 µM (active). For the same compound, the Potency [7] was 1.78 µM (active) and the Potency [8] was “inactive”.

For `O=C(O)C(Br)(Br)Br`, the Potency [1] was “inactive”, the Potency [2] was “inactive” and the Potency [3] was “inactive”. For the same compound, the Potency [4] was “inactive”, the Potency [5] was 31.7 µM (active) and the Potency [6] was “inactive”. For the same compound, the Potency [8] was “inactive” and the Potency [9] was “inactive”.

For `CCN(CC)C1CCCCC1`, the Potency [1] was “inactive”, the Potency [2] was “inactive” and the Potency [3] was “inactive”. For the same compound, the Potency [4] was “inactive”, the Potency [5] was “inactive” and the Potency [6] was “inactive”. For the same compound, the Potency [8] was “inactive” and the Potency [9] was “inactive”.

In the case of `C/C=C/CC#N`, the Potency [1] is reported as “inactive”, the Potency [2] is reported as “inactive” and the Potency [3] is reported as “inactive”. For the same compound, the Potency [4] was “inactive”, the Potency [5] was “inactive” and the Potency [6] was “inactive”. For the same compound, the Potency [7] was 36.4 µM (active) and the Potency [9] was “inactive”.

Compound `Brc1c(Br)c(Br)c(Br)c(Br)c1Br` has an activity change, negative = inhibition [1] of -2.31% [at 10.5 µM], an activity change, negative = inhibition [2] of -32.6% [at 10.5 µM] and an activity change, negative = inhibition [3] of -0.832% [at 10.5 µM]. For the same compound, the activity change, negative = inhibition [4] was -1.47% [at 10.5 µM], the activity change, negative = inhibition [5] was -0.615% [at 10.5 µM] and the activity change, negative = inhibition [6] was 0.0091% [at 10.5 µM]. For the same compound, the activity change, negative = inhibition [8] was 19.9% [at 6.97 µM] and the activity change, negative = inhibition [9] was 2.63% [at 10.5 µM].

In the case of `Cn1c(CCCC(=O)O)nc2cc(N(CCCl)CCCl)ccc21`, the Potency [1] is reported as “inactive”, the Potency [2] is reported as “inactive” and the Potency [3] is reported as “inactive”. For the same compound, the Potency [4] was “inactive”, the Potency [5] was “inactive” and the Potency [6] was “inactive”. The Potency [7] was “inactive”, the Potency [8] was “inactive” and the Potency [9] was “inactive”.

In the case of `CC(C)[C@]12CC(=O)[C@H](C)[C@H]1C2`, the Potency [1] is reported as “inactive”, the Potency [2] is reported as “inactive” and the Potency [3] is reported as “inactive”. The Potency [4] was “inactive”, the Potency [5] was “inactive” and the Potency [6] was “inactive”. The Potency [7] was “inactive”, the Potency [8] was “inactive” and the Potency [9] was “inactive”.

`N#CN` was tested, and the Potency [1] was “inactive”, the Potency [2] was “inactive” and the Potency [3] was “inactive”. For the same compound, the Potency [4] was “inactive”, the Potency [5] was “inactive” and the Potency [6] was “inactive”. The Potency [7] was “inactive”, the Potency [8] was “inactive” and the Potency [9] was “inactive”.

`CNC(=O)O/N=C(/CSC)C(C)(C)C` was tested, and the Potency [1] was 1 µM (active), the Potency [2] was 0.142 µM (active) and the Potency [3] was 11.2 µM (active). The Potency [4] was “inactive”, the Potency [5] was 20 µM (active) and the Potency [6] was “inactive”. For the same compound, the Potency [8] was “inactive”.

In the case of `Cc1ccc(Cl)c(O)c1`, the Potency [1] is reported as “inactive”, the Potency [2] is reported as “inactive” and the Potency [3] is reported as “inactive”. The Potency [4] was “inactive”, the Potency [5] was “inactive” and the Potency [6] was “inactive”. For the same compound, the Potency [7] was “inactive” and the Potency [8] was “inactive”.

For `NCC1(CC(=O)O)CCCCC1`, the Potency [1] was “inactive”, the Potency [2] was “inactive” and the Potency [3] was “inactive”. For the same compound, the Potency [4] was “inactive”, the Potency [5] was “inactive” and the Potency [6] was “inactive”. For the same compound, the Potency [7] was “inactive”, the Potency [8] was “inactive” and the Potency [9] was “inactive”.

With `[O-][Br+2]([O-])O` the Potency [1] was “inactive”, the Potency [2] was “inactive” and the Potency [3] was “inactive”. For the same compound, the Potency [4] was “inactive”, the Potency [5] was “inactive” and the Potency [6] was “inactive”. For the same compound, the Potency [7] was “inactive” and the Potency [8] was “inactive”.

`CCOC(=O)CC(SP(=S)(OC)OC)C(=O)OCC` (stereo not given) was tested, and the Potency [1] was “inactive”, the Potency [2] was “inactive” and the Potency [3] was “inactive”. The Potency [4] was “inactive”, the Potency [5] was 178 nM (active) and 436 nM (active) and the Potency [6] was 1.19 µM (active) and 1.38 µM (active). The Potency [7] was 2.24 µM (active) and 1.62 µM (active) and the Potency [8] was “inactive”.

`C=CC=O` was tested, and the Potency [1] was “inactive”, the Potency [2] was “inactive” and the Potency [3] was “inactive”. For the same compound, the Potency [4] was “inactive”, the Potency [5] was “inactive” and the Potency [6] was “inactive”. The Potency [7] was “inactive”, the Potency [8] was “inactive” and the Potency [9] was “inactive”.

`CCOP(=S)(OCC)SCCl` was tested, and the Potency [1] was “inactive”, the Potency [2] was “inactive” and the Potency [3] was “inactive”. The Potency [4] was “inactive”, the Potency [5] was 35.6 µM (active) and the Potency [6] was 14.2 µM (active). The Potency [7] was 25.2 µM (active), the Potency [8] was “inactive” and the Potency [9] was 11.2 µM (active).

`C[C@H]1CCCC(=O)CCC/C=C/c2cc(O)cc(O)c2C(=O)O1` was tested, and the Potency [1] was “inactive”, the Potency [2] was “inactive” and the Potency [3] was “inactive”. The Potency [4] was 54.3 µM (active), the Potency [5] was 17.2 µM (active) and 29.2 µM (active) and the Potency [6] was 4.84 µM (active) and 7.34 µM (active). For the same compound, the Potency [7] was 21.6 µM (active) and 13.1 µM (active) and the Potency [9] was 122 nM (active) and 184 nM (active).

With `CC(C)(C)NC[C@H](O)c1ccc(O)cc1Cl` the Potency [1] was “inactive”, the Potency [2] was “inactive” and the Potency [3] was “inactive”. The Potency [4] was 30.9 µM (active), the Potency [5] was “inactive” and the Potency [6] was “inactive”. For the same compound, the Potency [7] was “inactive”, the Potency [8] was “inactive” and the Potency [9] was “inactive”.

With `CC(Cl)(Cl)Cl` the Potency [1] was “inactive”, the Potency [2] was “inactive” and the Potency [3] was “inactive”. The Potency [4] was “inactive”, the Potency [5] was “inactive” and the Potency [6] was “inactive”. The Potency [7] was “inactive”, the Potency [8] was “inactive” and the Potency [9] was “inactive”.

`CC(C)C(C)(N)C#N` (stereo not given) was tested, and the Potency [1] was “inactive”, the Potency [2] was “inactive” and the Potency [3] was “inactive”. For the same compound, the Potency [4] was “inactive”, the Potency [5] was “inactive” and the Potency [6] was “inactive”. The Potency [7] was “inactive”, the Potency [8] was “inactive” and the Potency [9] was “inactive”.

With `CN=CNc1ccc(C)cc1C` the Potency [1] was “inactive”, the Potency [2] was “inactive” and the Potency [3] was “inactive”. The Potency [4] was “inactive”, the Potency [5] was “inactive” and the Potency [6] was “inactive”. For the same compound, the Potency [7] was “inactive”, the Potency [8] was “inactive” and the Potency [9] was “inactive”.

In the case of `CCCCCCC1CCOC1=O` (stereo not given), the Potency [1] is reported as “inactive”, the Potency [2] is reported as “inactive” and the Potency [3] is reported as “inactive”. The Potency [4] was “inactive”, the Potency [5] was 39.9 µM (active) and the Potency [6] was “inactive”. For the same compound, the Potency [8] was “inactive”.

For `CCOC1Oc2ccc(OS(C)(=O)=O)cc2C1(C)C` (stereo not given), the Potency [1] was “inactive”, the Potency [2] was “inactive” and the Potency [3] was “inactive”. For the same compound, the Potency [4] was 35.3 µM (active), the Potency [5] was 3.96 µM (active) and the Potency [6] was 22.3 µM (active). The Potency [7] was 35.3 µM (active), the Potency [8] was “inactive” and the Potency [9] was “inactive”.

For `CC(C)(C)C(=O)Cl`, the Potency [1] was “inactive”, the Potency [2] was “inactive” and the Potency [3] was “inactive”. The Potency [4] was “inactive”, the Potency [5] was “inactive” and the Potency [6] was “inactive”. For the same compound, the Potency [7] was “inactive” and the Potency [8] was “inactive”.
